# Bioassay records: PubChem BioAssay, National Center for Advancing Translational Sciences (NCATS)
# A selection: hits, their analogues and other compounds. The true share with any hit is near 3.1%.
# VDR inh – Inhibitors of the vitamin D receptor (VDR): qHTS; Vitamin D3 receptor (Homo sapiens), P11473; VDR-SRC2-3 peptide fluorescence polarization, 2 h; Potency, µM, inactives show max response, negative = inhibition, actives largely listed as inhibitors; actives 0.93% (n = 400,000); note: % is set by controls: 0 for no effect and ±100 for the full control effect
# Target sequence (P11473 whole entry, looked up): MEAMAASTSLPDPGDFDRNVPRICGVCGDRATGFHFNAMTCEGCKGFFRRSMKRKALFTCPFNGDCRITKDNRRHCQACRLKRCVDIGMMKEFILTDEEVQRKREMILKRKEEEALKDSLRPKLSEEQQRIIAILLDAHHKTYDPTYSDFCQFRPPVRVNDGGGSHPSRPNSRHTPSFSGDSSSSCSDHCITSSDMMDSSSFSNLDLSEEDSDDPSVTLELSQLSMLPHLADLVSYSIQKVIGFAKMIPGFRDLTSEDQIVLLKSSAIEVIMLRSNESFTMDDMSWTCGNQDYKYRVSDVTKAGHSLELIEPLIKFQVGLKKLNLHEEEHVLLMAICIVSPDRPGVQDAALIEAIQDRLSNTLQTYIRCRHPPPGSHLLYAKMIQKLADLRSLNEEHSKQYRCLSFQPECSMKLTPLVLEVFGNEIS
#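 Inhibition of the VDR/SRC2-3 peptide interaction is quantified by fluorescence polarization. Compounds (23 nl, pintool) incubate with the reagents for 2 hours at ambient room temperature.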
# S-ASM inh – Inhibitors of Secretory Acid Sphingomyelinase (S-ASM): qHTS | placental ASM, HMU-PC fluorogenic substrate, 60 min | Sphingomyelin phosphodiesterase (Homo sapiens), P17405 | Potency, µM (doses to about 57.5 µM), inactives show at the highest dose activity change, negative = inhibition, most hits filed as inhibitors | actives 0.006% (n = 340,000) | AID 504937, 2011
#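 Steps: dispense placental human ASM, pin compound, wait 10 min at room temperature, add HMU-PC0 substrate at 9 uM final, incubate 60 min at 37 °C, add stop solution raising pH to 10, read fluorescence.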
# Pin1 inh – qHTS Assay to Find Inhibitors of Pin1. Potency, µM (highest dose often 115 µM), for the others: top-dose activity, negative = inhibition, actives largely listed as inhibitors. actives 0.009% (n = 390,000). Pin1 FP peptide displacement, HiFluor488, 10 min. Peptidyl-prolyl cis-trans isomerase NIMA-interacting 1 (Homo sapiens), Q13526; active = well fitted inhibition curve with a large enough effect in the polarisation, with a control signal flat, not every such curve was filed as active; inconclusive = small, poorly fitted or top-dose-only effect, or effect the other way, or a change in a side signal; inactive = no such curve, though single readings can be large or run the other way; the % refers to the polarisation; note: % is set by controls: 0 for no effect and ±100 for the full control effect
# Target sequence (Q13526 whole entry, looked up): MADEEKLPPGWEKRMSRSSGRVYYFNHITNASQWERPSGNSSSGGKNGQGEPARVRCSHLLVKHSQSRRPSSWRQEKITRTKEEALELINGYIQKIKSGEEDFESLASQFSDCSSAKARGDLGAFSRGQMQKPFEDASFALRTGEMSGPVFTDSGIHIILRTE
# PLK1 PBD block – qHTS for Inhibitors of PLK1-PDB (polo-like kinase 1 - polo-box domain): Primary Screen. Serine/threonine-protein kinase PLK1 (Homo sapiens), P53350. Plk1 PBD binding of FITC phosphopeptide, fluorescence polarization. Potency, µM, for the others: max response, negative = inhibition, most hits filed as inhibitors. actives 2.8% (n = 360,000); note: series mostly up to about 57 µM; % is set by controls: 0 for no effect and ±100 for the full control effect; nearly all actives have a fitted effect of over 65% in size
# TDP1 inh – qHTS Assay for Inhibitors of Tyrosyl-DNA Phosphodiesterase (TDP1) | Potency, µM (series often up to 130 µM), for inactives: top-dose activity change, negative = inhibition, hits mostly inhibitors | actives 0.28% (n = 350,000) | recombinant TDP1, AlphaScreen DNA substrate cleavage | Tyrosyl-DNA phosphodiesterase 1 (Homo sapiens), Q9NUW8; note: % is set by controls: 0 for no effect and ±100 for the full control effect; nearly all actives have a fitted effect of over 40% in size
#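 Signal: AlphaScreen proximity between streptavidin donor and anti-FITC acceptor beads on intact substrate. Reaction: Tdp1 1 nM, substrate 15 nM final, 5 min RT after 15 min compound preincubation.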
# Tb PFK inh – qHTS Assay to Find Inhibitors of T. brucei phosphofructokinase | actives 0.17% (n = 330,000) | T. brucei PFK, ADP-Glo luminescence | AID 485367, 2010 | ATP-dependent 6-phosphofructokinase (Trypanosoma brucei brucei), O15648 | Potency, µM (top dose mostly 57.5 µM), without a hit: at the highest dose activity, negative = inhibition, most hits filed as inhibitors;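 note: 0% = uninhibited 1x PFK enzyme wells and -100% = no-enzyme wells; nearly all actives have a fitted effect of over 60% in size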
#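 In TEA buffer at pH 8.0 with 5 mM MgCl2, enzyme (1.25 nM) converted F6P (0.5 mM) and ATP (0.1 mM) for 45 min at room temperature. ADP product was read by luciferase luminescence.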
# Starred values were filed as active, the others as inactive; ? = inconclusive; / = no result shown; [ ] = remark or other dose. Unless noted, calls come from the whole dose curve; as a rule, active = well fitted curve in the direction sought with a large enough effect; inconclusive = small, poorly fitted or top-dose-only effect, or another doubt; inactive = no such curve, though single readings can be large; an effect the other way counts as inactive or inconclusive. Potency is the fitted concentration of half-maximal effect.
SMILES,VDR inh,S-ASM inh,Pin1 inh,PLK1 PBD block,TDP1 inh,Tb PFK inh
O=C(c1ccc2c(c1)OCO2)N1CCN(c2ccccn2)CC1,?,3%,2%,21µM*,3%,0%
COc1cccc(CNC(=O)Cn2cc3c(n2)-c2c(oc(C(=O)N4CCCC4)c2C)CC3)c1OC,9%,/,-1%,/,0%,/
Cc1ccc(C(=O)NN2C(=O)c3ccc(S(=O)(=O)c4ccc(C(=O)O)cc4)cc3C2=O)cc1,40µM*,-1%,-9%,21µM*,0%,1%
CCCCNC(=O)c1cnc2sc(N3CCCCCC3)nn2c1=O,8%,/,-5%,/,8%,/
O=C1C2C3C=CC(C2C(=O)N1c1nccs1)C1C(=O)N(c2nccs2)C(=O)C31 (stereo unspecified),-5%,4%,-5%,4%,/,0%
Cc1ccc(C(C2=C(O)CC(C)(C)CC2=O)C2C(=O)CC(C)(C)CC2=O)o1 (stereo unspecified),50µM*,1%,0%,6µM*,-9%,?
COC(=O)c1ccccc1NC(=O)c1ncoc1-c1ccco1,4%,/,0%,/,6%,/
O=C(/C=C/c1ccc(O)c(O)c1)O[C@H](Cc1ccc(O)c(O)c1)C(=O)O,/,/,/,/,/,17µM*
COc1ccc(-c2nnc3ccc(SCC(=O)Nc4nccs4)nn23)cc1OC,-24%,4%,3%,-7%,-3%,0%
O=C(O)c1cccc(N2C(=O)c3cc([N+](=O)[O-])cc4cc([N+](=O)[O-])cc(c34)C2=O)c1,56µM*,8%,/,8.4µM*,/,-12%
Cc1cc(=O)n2[nH]c(C)c(-c3ccccc3)c2n1,-4%,4%,-12%,-3%,-2%,-4%
COc1cccc(-c2nc(CS(=O)(=O)CC(=O)NC3CCC(C)CC3)c(C)o2)c1 (stereo unspecified),?,-10%,3%,24µM*,5%,-3%
O=S(=O)(c1ccccc1Cl)N1CCN(c2nc(-c3ccccc3)nc3ccccc23)CC1,-17%,/,-1%,/,0%,/
COc1cc(C(C)=O)ccc1OCc1cn(CC(=O)c2ccc(O)cc2)nn1,89µM*,3%,-7%,24µM*,/,/
COc1ccccc1C(=O)Oc1ccccc1C(=O)Nc1ccccc1,-7%,2%,-6%,-5%,-3%,-4%
c1ccc(CNc2oc(-c3ccccc3)nc2-c2cccc3ccccc23)cc1,?,/,/,/,4%,/
Cc1ccc(S(=O)(=O)n2cccc2/C=C/[N+](=O)[O-])cc1,/,/,/,7.5µM*,/,/
Nc1ncnc2c1ncn2[C@@H]1O[C@H](C(=O)N2CCN(CC(=O)Nc3cccc4c3CNC4=O)CC2)[C@@H](O)[C@H]1O,-8%,/,/,/,10%,/
CCCC(C)NC(=O)/C=C/c1cccc([N+](=O)[O-])c1 (stereo unspecified),17%,-1%,0%,0%,8%,-1%
CCC(C)NC(=O)C1CCC(CNS(=O)(=O)c2ccc3c(c2)N(C(C)=O)CCO3)CC1 (stereo unspecified),-30%,1%,-2%,27µM*,3%,2%
Cc1cccc(-n2ncc3c(Nc4ccc(Oc5ccc(Cl)cc5)cc4)ncnc32)c1,18%,/,20%,/,0%,/
COC(=O)c1ccc(C(C2C(=O)CC(C)(C)CC2=O)C2C(=O)CC(C)(C)CC2=O)cc1,?,0%,-8%,-9%,0%,0%
Nn1cc(Br)c(=O)[nH]c1=O,1%,/,/,/,?,/
CC#CCN1c2ccccc2[C@]23C[C@@H](C(=O)OC)N(S(=O)(=O)c4ccc(C(F)(F)F)cc4)C2=NC(C(=O)OC)=C(C(=O)OC)[C@H]13,/,/,/,/,16%[12.3 µM],/
C=CCN1C(=O)/C(=c2\sc3nc(=O)c(Cc4ccccc4)nn3c2=O)c2ccccc21,?,3%,?,13µM*,3%,-4%
SMILES,VDR inh,S-ASM inh,Pin1 inh,PLK1 PBD block,TDP1 inh,Tb PFK inh
CCN1CCN(c2cc3c(cc2F)c(=O)c(S(=O)(=O)c2cc(C)cc(C)c2)cn3CC)CC1,16%,/,-3%,/,4%,/
O=C(c1cc2cc(Br)ccc2o1)N1CCCC1,?,3%,-1%,27µM*,2%,6%
O=C(O)CN1C(=O)/C(=C\c2cc(Br)ccc2OCc2ccccc2F)SC1=S,?,13%,/,19µM*,/,1%
COC(=O)c1ccc2nc(NC(=O)CN3C(=O)CCC3=O)sc2c1,-1%,-2%,-1%,12µM*,-1%,10%
Cc1cc2n(n1)CCC(=O)N2Cc1ccc(C(=O)Nc2ccc(F)cc2F)cc1,2%,/,2%,/,3%,/
COc1cc(/C=C2/C(=N)N3C(=NC2=O)SN=C3S(=O)(=O)C(C)C)ccc1OC(=O)c1ccco1,?,?,35%,21µM*,5%,-4%
COC(=O)c1sccc1NC(=O)c1cccnc1,-3%,5%,3%,27µM*,1%,/
CCCN1CNc2c(c(=O)[nH]c(=S)n2CCC(C)(C)C)C1,?,/,-1%,/,1%,/
Cc1ccc(C(=O)NCC(c2ccco2)S(=O)(=O)c2ccc(Cl)cc2)cc1C (stereo unspecified),0%,/,11%,/,-3%,/
CCOC(=O)C1=C(CSc2nc3c(cc2C#N)CN(C)CC3)OC(N)=C(C#N)C1c1ccccc1 (stereo unspecified),-14%,31%,?,-23%,4%,-9%
CN1CCN(C(c2ccc(C(F)(F)F)cc2)c2cc(Cl)c3cccnc3c2O)CC1 (stereo unspecified),/,/,/,/,8%,-15%
CCCN(CCC)C(=O)Cn1c(=O)n(-c2ccc(Cl)c(Cl)c2)c(=O)c2c(C)c(C(=O)N(C)C)sc21,7%,/,2%,/,-2%,/
CC1=NN(c2ccccc2)C(=O)/C1=C\c1c(C)[nH]n(-c2ccccc2)c1=O,-7%,-10%,-16%,2%,6%,1%
COc1ccc(CNC(=O)CCC2N=C3c4ccccc4N=C(SCc4cccc(F)c4)N3C2=O)cc1 (stereo unspecified),12%,/,21%,/,1%,/
